Experimental data published in PubChem BioAssay (NCATS).
Inconclusive results are not listed. Entries that show only a call come without a potency. The source made the active and inactive calls. Calls come from the whole dose curve; as a rule, active = well fitted inhibition curve with a large enough effect; inconclusive = small, poorly fitted or top-dose-only effect; inactive = no such curve, though single readings can be large or run the other way.

Tests used:
[1] = test system: Zika virus NS2B-NS3 protease (unlinked complex); assay: Primary screen GU Rhodamine qHTS for Zika virus inhibitors: Unlinked NS2B-NS3 protease assay (AID 1347159); note: nearly all actives have a fitted effect of over 60% in size; note: potency is the fitted concentration of half-maximal effect
How it was run: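 Buffer 10 mM Tris-HCl pH 8.0, 0.01% Tween 20. Unlinked protease 25 nM; compound preincubation 15 min, RT, protected from light. Substrate Rhod110, 1.5 microM; ~15% conversion in 15 min.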

[2] = test system: Zika virus NS2B-NS3 protease (linked construct); assay: Primary screen NINDS Rhodamine qHTS for Zika virus inhibitors (AID 1347160); note: nearly all actives have a fitted effect of over 55% in size
How it was run: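 Aprotinin served as in-plate control. Conditions: 25 nM linked NS2B-NS3, pH 8.0 Tris buffer, titrated compounds, 15 min preincubation and 15 min reaction with 1.5 microM Rhod110 substrate at room temperature.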

Structure (SMILES) | Potency [1] | Potency [2]
Cc1cc(Cn2cnc3c2CC(C(=O)O)N(C(=O)C(c2ccccc2)c2ccccc2)C3)ccc1N(C)C (stereo not given) | inactive | inactive
CC(=O)O[C@H]1C[C@@H](O)C(C)(C)C2C[C@@H](OC(C)=O)[C@]3(C)C(CC[C@@]4(C)[C@H](c5ccoc5)OC(=O)[C@H]5O[C@]543)[C@]21C (stereo not given in full) | inactive | inactive
N[C@@H](CC(=O)Nc1ccc(Oc2cc(F)c(F)cc2Br)cc1)C(=O)O | 70.8 µM (active) | inactive
Fc1cccc(CN(C2=NCCN2)c2c(Cl)cccc2Cl)c1 | inactive | inactive
CC(C)C1NC(=O)C2CCCN2C1=O (stereo not given) | inactive | inactive
COc1c2c(c(C)c3c1C(=O)OC3)OC1(C)CC(O)C34OC(O)(CCC3(C)C1C2)OC4(C)C (stereo not given) | inactive | inactive
CC(=O)O[C@@H]1[C@@H](O)[C@H](C)O[C@@H](O[C@H]2[C@@H]3C=CO[C@@H](O[C@@H]4O[C@H](CO)[C@@H](O)[C@H](O)[C@H]4OC(C)=O)[C@@H]3[C@@]3(CO)O[C@@H]23)[C@@H]1OC(=O)/C=C/c1ccc(O)cc1 | inactive | inactive
COC(=O)C1=CO[C@@H](O[C@@H]2O[C@H](CO)[C@@H](O)[C@H](O)[C@H]2O)[C@@H]2[C@@H](CO)[C@@H](O)C(O)[C@H]12 (stereo not given in full) | inactive | inactive
CCOC(=O)c1ccc(NC2CCCCC2)c(N)c1 | inactive | inactive
CC1(C)CC[C@]2(C(=O)O[C@@H]3O[C@H](CO[C@@H]4O[C@H](CO)[C@@H](O)[C@H](O)[C@H]4O)[C@@H](O)[C@H](O[C@@H]4O[C@H](CO)[C@@H](O)[C@H](O)[C@H]4O)[C@H]3O)[C@H](O)C[C@]3(C)C(=CCC4[C@@]5(C)CC[C@H](O[C@@H]6OC[C@@H](O)[C@H](O)[C@H]6O)[C@@](C)(C(=O)O)C5CC[C@]43C)[C@@H]2C1 (stereo not given in full) | inactive | inactive
COc1c(O)cc2c(c1O)C(=O)O[C@H](C)[C@H]2O | inactive | inactive
NC(=O)C(O[C@@H]1O[C@H](CO[C@@H]2O[C@H](CO)[C@@H](O)[C@H](O)[C@H]2O)[C@@H](O)[C@H](O)[C@H]1O)c1ccccc1 (stereo not given in full) | inactive | inactive
C[C@]12CCC[C@](C)(C(=O)O)C1CCC13CC(CO)C(CCC12)C3 (stereo not given in full) | inactive | inactive
CC1(C)CCC[C@@]2(C)[C@H]1[C@H](O)C=C(CO)[C@]2(O)CO | inactive | inactive
CC(=O)c1ccc(O[C@@H]2OC[C@@H](O)[C@H](O)[C@H]2O[C@]2(CO)O[C@H](CO)[C@@H](O)[C@@H]2O)c(O)c1 | inactive | inactive
C=C1CCC2[C@](C)(CO)CCC[C@@]2(C)[C@@H]1CCC1=CCOC1=O (stereo not given in full) | inactive | inactive
CC(C)/C=C1/NC(=O)C(C(C)C)n2c1nc1c(O)cccc1c2=O (stereo not given) | inactive | inactive
COC(=O)C1=CO[C@@H](O[C@@H]2O[C@H](CO)[C@@H](O)[C@H](O)[C@H]2O)[C@H]2[C@@H]1C=C[C@]21C=C([C@H](C)OC(=O)/C=C/c2ccc(O[C@@H]3O[C@H](CO)[C@@H](O)[C@H](O)[C@H]3O)cc2)C(=O)O1 | inactive | inactive
CC1CCC2C(C(=O)O)=CC3(O)CC(C)(C)CC123 (stereo not given) | inactive | inactive
Cc1ccc(Nc2nnc(-c3ccc([N+](=O)[O-])cc3)o2)cc1Cl | inactive | inactive
C/C=C(\C)C(=O)OC[C@H]1O[C@@H](O[C@H]2[C@@H](O[C@H]3O[C@H](COC(=O)/C(C)=C/C)[C@@H](O)[C@H](O)[C@H]3O[C@@H]3O[C@H](COC(=O)/C(C)=C/C)[C@@H](O)[C@H](OC(=O)/C(C)=C/C)[C@H]3O)O[C@H](COC(=O)/C(C)=C/C)[C@@H](O)[C@@H]2O)[C@H](O)[C@@H](O)[C@@H]1O | inactive | inactive
C[C@@H]1CCC2C(C)(C)[C@H](O)[C@H](O)C[C@]2(C)[C@@]12Cc1c(O)cc3c(c1O2)CN(CCCC(=O)O)C3=O (stereo not given in full) | inactive | inactive
C[C@H](O)C(O)(C(=O)OCc1ccccc1NC(=O)CCC(N)C(=O)O)[C@H](C)O (stereo not given in full) | inactive | inactive
C=C[C@H]1[C@H](O[C@@H]2O[C@H](CO)[C@@H](O)[C@H](O)[C@H]2O)OC=C(C(=O)OC)[C@H]1CCO | inactive | inactive
OC[C@H]1O[C@@H](OC[C@H]2O[C@@H](OCc3ccccc3)[C@H](O)[C@@H](O)[C@@H]2O)[C@H](O)[C@@H](O)[C@@H]1O | inactive | inactive
